IDH1 R132H inh: human IDH1 R132H inhibition. IDH1-R132H enzyme, NADPH consumption, diaphorase/resazurin fluorescence. Potency, µM (doses to about 76.6 µM), for the others: at the highest dose activity change, negative = inhibition, hits mostly inhibitors. 390,000 compounds, 0.093% hits; also: nearly all actives have a fitted effect of over 65% in size
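IDH1-R132H (0.5 ug/mL dispensed) in pH 7.5 Tris buffer was preincubated 30 min with compound, then given a substrate mix of 0.016 mM NADPH and 2 mM alpha-KG for 80 min at room temperature; remaining NADPH was read by diaphorase/resazurin fluorescence.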
VDR inh: vitamin D3 receptor (human) inhibition | AID 504847 | Potency, µM, inactives show max response, negative = inhibition, usual class: inhibitors | VDR-SRC2-3 peptide fluorescence polarization, 2 h | 400,000 compounds, 0.93% hits
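Signal is fluorescence polarization, reporting how far test compounds block the interaction of VDR with the SRC2-3 coregulator peptide after a 2 h room-temperature incubation.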
PLK1 PBD inh: PLK1 (human) polo-box domain binding inhibition; Plk1 PBD binding of FITC phosphopeptide, fluorescence polarization; 360,000 compounds, 2.8% hits; Potency, µM, for the others: max response, negative = inhibition, most hits filed as inhibitors; AID 720504; P53350; also: series mostly up to about 57 µM; nearly all actives have a fitted effect of over 65% in size
Target sequence (P53350 whole entry, looked up, the tested form may be a part): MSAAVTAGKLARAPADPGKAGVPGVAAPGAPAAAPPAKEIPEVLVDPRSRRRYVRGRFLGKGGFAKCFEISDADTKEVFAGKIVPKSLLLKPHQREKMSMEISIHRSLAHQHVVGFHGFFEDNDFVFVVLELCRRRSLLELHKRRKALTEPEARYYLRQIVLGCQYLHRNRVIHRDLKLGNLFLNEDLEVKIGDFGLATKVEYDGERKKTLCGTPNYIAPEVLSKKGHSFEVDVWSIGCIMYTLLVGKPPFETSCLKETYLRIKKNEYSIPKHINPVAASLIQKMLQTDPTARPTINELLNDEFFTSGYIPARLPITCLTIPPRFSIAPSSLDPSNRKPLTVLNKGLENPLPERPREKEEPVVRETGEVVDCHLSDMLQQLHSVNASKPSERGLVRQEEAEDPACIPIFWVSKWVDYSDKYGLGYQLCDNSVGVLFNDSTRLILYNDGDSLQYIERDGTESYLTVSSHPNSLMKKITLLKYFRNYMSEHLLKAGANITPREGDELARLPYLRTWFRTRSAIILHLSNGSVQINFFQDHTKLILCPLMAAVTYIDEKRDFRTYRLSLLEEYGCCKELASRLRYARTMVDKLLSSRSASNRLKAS
Sfp inh: blocks B. subtilis Sfp PPTase activity; Q9F4F7; 310,000 compounds, 3.5% hits; Biochemical Sfp PPTase activity, qHTS; Potency, µM, inactives show largest response in the series, negative = inhibition, actives largely listed as inhibitors;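 also: the enzyme is Sfp with the accession as filed and its product quenches rhodamine fluorescence; 0% = enzyme reaction without inhibitor and -100% = no enzyme wells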
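With Hepes-Na pH 7.6 buffer containing 10 mM MgCl2, Sfp (15 nM) modified BHQ-2-YbbR (12.5 uM) using rhodamine-CoA (5 uM). Two reads 30 minutes apart at 525/598 nm yielded each well's rate.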
TrxR1 substrate: substrates of rat thioredoxin reductase 1; O89049; purified TrxR1 substrate turnover, NADPH consumption readout; Potency, µM (titrated, usually from 114 µM), for inactives: top-dose activity change, negative = substrate turnover; 390,000 compounds, 0.01% hits; AID 588456; also: nearly all actives have a fitted effect of over 50% in size
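Rat TrxR1, dispensed at 90 nM, was prereduced with 400 uM NADPH (final) for 5 min at ~22 deg C, then incubated with compound 15 min before 400 uM selenite. A first-read NADPH fluorescence drop versus no-compound background flagged substrates.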
rTrxR1 inhibitor: blocks rat thioredoxin reductase 1. Potency, µM (highest dose often 114 µM), without a hit: top-dose activity change, negative = inhibition, actives largely listed as inhibitors. 390,000 compounds, 1% hits. recombinant rTrxR1, NADPH fluorescence consumption, selenite substrate. AID 588453; also: nearly all actives have a fitted effect of over 65% in size
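Rat TrxR1 (90 nM in the dispensed reagent) was pre-reduced with 400 uM NADPH for 5 min at room temperature, then incubated with compound for 15 min. After 400 uM selenite was added, NADPH fluorescence (Ex 340/Em 450 nm) was followed for 8 min.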
Starred values were filed as active, the others as inactive; ? = inconclusive; . = no result shown; ! = a repeat was not active; [ ] = dose if it differs, or a comment. Shown are actives, neighbours in structure and some others; about 5.2% of the full set was active somewhere. Calls follow the shape of the dose curve; as a rule, active = well fitted curve in the direction sought with a large enough effect; inconclusive = small, poorly fitted or top-dose-only effect, or another doubt; inactive = no such curve, though single readings can be large; an effect the other way counts as inactive or inconclusive. Unless noted, % is scaled to controls: 0 for no effect and ±100 for the full control effect; potency is read from the fitted curve at half-maximal effect.

SMILES	IDH1 R132H inh	VDR inh	PLK1 PBD inh	Sfp inh	TrxR1 substrate	rTrxR1 inhibitor
C=C/C(C)=C/C[C@H]1C(=C)CCC2[C@](C)(C(=O)O)CCC[C@@]21C (some centres not stated)	-9%	-4%	19µM*	.	-9%	-22%
COc1cccc(C2C(C(N)=O)=C(C)Nc3ncnn32)c1 (configuration not stated)	3%	-2%	.	.	1%	6%
Cc1ccc(S(=O)(=O)c2c(N)n(CCCO)c3nc4ccccc4nc23)cc1	-4%	-1%	-13%	-8%	389%	1%
Cc1ccc(Cn2c(-n3nc(C)cc3C)nc3c2c(=O)[nH]c(=O)n3C)cc1	7%	7%	-1%	11%	4%	18%
COc1ccc(Cl)cc1-c1ccc(C(=O)O)o1	.	112µM*	.	112µM*	.	.
Cc1ccc(N2C(=O)[C@@H]3[C@H](C2=O)C2c4ccccc4C=CN2[C@@H]3C(=O)c2ccco2)cc1 (some centres not stated)	0%	?	?	-23%	-19%	?
COc1cccc(-c2nc(CS(=O)(=O)CC(=O)Nc3cc(OC)ccc3OC)c(C)o2)c1	-5%	13%	-17%	7%	-3%	11%
COC(=O)N1CCN(/[N+]([O-])=N/Oc2ccc([N+](=O)[O-])cc2[N+](=O)[O-])CC1	.	?	.	-9%	-8%	?
Cc1cc(=O)[nH]c(=S)n1-c1ccccc1	-1%	-3%	1%	-20%	-4%	-8%
O=S(=O)(Nc1nc2ccccc2nc1N1CCc2ccccc2C1)c1ccc(Cl)cc1	-3%	-12%	21µM*	11%	9%	6%
CCOc1cc(N2CCOCC2)c(OCC)cc1NCC(=O)N1CCN(Cc2ccccc2)CC1	6%	12%	2%	56µM*	-4%	3%
Cc1cc(=O)n2c3c(sc2n1)C(=O)N(Cc1ccccc1)C3=O	.	.	.	13µM*	.	.
O=C(COc1ccc(/C=N/NC(=O)c2ccccc2O)cc1)Nc1ccc([N+](=O)[O-])cc1	1%	-23%	21µM*	5%	0%	14%
CN(C)Cc1ccccc1-c1cc(N(C)Cc2ccco2)ncn1	.	-2%	.	22%	.	.
COc1ccc(C2=NOC(C)(c3sc(-c4ccc(Cl)cc4)nc3C)C2)cc1 (configuration not stated)	5%	-18%	-14%	.	-1%	25%
Cc1cc2oc(=O)c(CC(=O)O)c(C)c2c2occ(-c3ccccc3)c12	-6%	5%	.	.	97%	27%
COc1ccccc1NC(=O)CSc1ncc(CO)n1Cc1ccc(F)cc1	-10%	?	9.5µM*	2%	9%[57.1 µM]	20%[57.1 µM]
COc1ccc(F)cc1S(=O)(=O)Nc1ccncc1	12%	-11%	3%	2%	10%[2.29 µM]	20%
Nc1ccc(-c2c3ccc(=O)cc-3oc3cc(O)ccc23)cc1C(=O)O	-8%	0%	13µM*	-11%	-23%	-22%
CC(C)Cn1c(N)c(C(=O)COC(=O)C2CCCCC2)c(=O)n(C)c1=O	4%	?	24µM*	-13%	-1%	6%
Cc1cc(C)c2c(-c3ccc(-c4ccc(C(F)(F)F)cc4)cc3)cc(=O)oc2c1	.	-1%	.	-24%	.	.
CCOc1ccccc1NC(=O)Cn1nc(-c2ccco2)ccc1=O	14%	1%	-25%	-6%	3%	32µM*
O=C(O)c1ccc2cccc(O)c2n1	11%	12%	3%	2.8µM*	4%[57.1 µM]	13%[57.1 µM]
COc1ccc(NC(=S)NNc2ccc(C(=O)O)cc2)cc1	1%	32µM*	?	-34%	3%	6%
COc1ccc(NC(=S)N2CCC(c3ccc(C)cc3)C2)cc1 (configuration not stated)	0%	2%	-4%	8%	-4%	4%
COc1ccc(OC)c(NC(=O)c2cccc3c2C(=O)N(C2CCCCC2)C3)c1	0%	22µM*!	7%	1%	7%	22µM*!
Cc1cccc(NCc2nnc3n2CCCCC3)c1C	32%	15%	.	.	5%[57.1 µM]	24%[57.1 µM]
COc1ccc(CCNC(=O)c2ccc3c(c2)N(Cc2ccccc2Cl)C(=O)c2ccccc2S3)cc1OC	7%	23%	.	.	2%[57.1 µM]	22%[57.1 µM]
CCc1c(C)sc(NC(=O)C2CCCO2)c1C#N (configuration not stated)	5%	?	24µM*	22µM*	0%	11%

From PubChem
